Laboratory results taken from the supplement of paper PMC9262897, “Low-cost anti-mycobacterial drug discovery using engineered E. coli” (Nature Communications, 2022).
Structures can show the parent of a compound that is named as a salt. ± gives the standard deviation of the averaged measurements.

system: E. coli TESEC Mtb DapB; experiment: growth (OD600 after 10 h); higher = more growth (less inhibition); details: arabinose induction (level): High; compound 0.1 mM; raw OD600 reference: median of DMSO wells […], cell-free background 0.041
Method: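 TESEC E. coli strains in which the native enzyme is deleted and replaced by arabinose-inducible Mtb Asd, DapB, CysH or TrpD, each grown in its selective medium. Strains were screened against the Prestwick library at 0.1 mM and 1% DMSO in 384-well format at low and high arabinose induction. Growth is read as OD600 after 10 h in triplicate.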

Row | SMILES | growth
1 | Oc1c(Cl)cc(Cl)c2cccnc12 [Chloroxine] | 0.0813 ± 0.015
2 | N#Cc1cc(NC(=O)C(=O)O)c(Cl)c(NC(=O)C(=O)O)c1 [Lodoxamide] | 0.222 ± 0.018
3 | CC(C)c1ccc2oc3nc(N)c(C(=O)O)cc3c(=O)c2c1 [Amlexanox] | 0.197 ± 0.0066
4 | CCN(CC)CCNc1ccc(CO)c2sc3ccccc3c(=O)c12 [Hycanthone] | 0.21 ± 0.027
5 | Nc1ccn([C@@H]2CS[C@H](CO)O2)c(=O)n1 [Lamivudine] | 0.18 ± 0.013
6 | O=C(Oc1cccc2cccnc12)c1ccccc1 [Benzoxiquine] | 0.182 ± 0.018
7 | Cn1c(=O)c2c(ncn2CC2OCCO2)n(C)c1=O [Doxofylline] | 0.1957 ± 0.00055
8 | CN(CCOc1ccc(NS(C)(=O)=O)cc1)CCc1ccc(NS(C)(=O)=O)cc1 [Dofetilide] | 0.229 ± 0.041
9 | O=C1c2ccccc2C(=O)C1c1ccccc1 [Phenindione] | 0.194 ± 0.0095
10 | CN(C)C/C=C(/c1ccc(Br)cc1)c1cccnc1 [Zimelidine dihydrochloride monohydrate] | 0.168 ± 0.0086
11 | CCCNC(C)(C)COC(=O)c1ccccc1 [Meprylcaine hydrochloride] | 0.182 ± 0.022
12 | CN(C)CCCN1c2ccccc2CCc2ccccc21 [Imipramine hydrochloride] | 0.194 ± 0.016
13 | CCCCC(C)(O)C/C=C/[C@H]1[C@H](O)CC(=O)[C@@H]1CCCCCCC(=O)OC (mixture of isomers) [Misoprostol] | 0.332 ± 0.034
14 | NCC[C@H](O)C(=O)N[C@@H]1C[C@H](N)[C@@H](O[C@H]2O[C@H](CN)[C@@H](O)[C@H](O)[C@H]2O)[C@H](O)[C@H]1O[C@H]1O[C@H](CO)[C@@H](O)[C@H](N)[C@H]1O [Amikacin hydrate] | 0.0548 ± 0.0017
15 | C[C@H](N)[C@H](O)c1cccc(O)c1 [Metaraminol bitartrate] | 0.208 ± 0.014
16 | COc1ccc2c(c1)c(CC(=O)O)c(C)n2C(=O)c1ccc(Cl)cc1 [Indomethacin] | 0.156 ± 0.0079
17 | CCCN(CCC)S(=O)(=O)c1ccc(C(=O)O)cc1 [Probenecid] | 0.232 ± 0.0066
18 | CCOC(=O)C(C)(C)Oc1ccc(Cl)cc1 [Clofibrate] | 0.19 ± 0.015
19 | Cc1ncc(CO)c(CO)c1O [Pyridoxine hydrochloride] | 0.215 ± 0.011
20 | CCCOc1ccc(C(=O)OCCN(CC)CC)cc1N [Proparacaine hydrochloride] | 0.187 ± 0.0041

same assay, conditions: arabinose induction (level): Low; compound 0.1 mM; raw OD600 reference: median of DMSO wells 0.227, cell-free background 0.041

Row | SMILES | growth
21 | Oc1c(Cl)cc(Cl)c2cccnc12 [Chloroxine] | 0.117 ± 0.069
22 | N#Cc1cc(NC(=O)C(=O)O)c(Cl)c(NC(=O)C(=O)O)c1 [Lodoxamide] | 0.235 ± 0.03
23 | CC(C)c1ccc2oc3nc(N)c(C(=O)O)cc3c(=O)c2c1 [Amlexanox] | 0.206 ± 0.036
24 | CCN(CC)CCNc1ccc(CO)c2sc3ccccc3c(=O)c12 [Hycanthone] | 0.163 ± 0.01
25 | Nc1ccn([C@@H]2CS[C@H](CO)O2)c(=O)n1 [Lamivudine] | 0.207 ± 0.016
26 | O=C(Oc1cccc2cccnc12)c1ccccc1 [Benzoxiquine] | 0.201 ± 0.015
27 | Cn1c(=O)c2c(ncn2CC2OCCO2)n(C)c1=O [Doxofylline] | 0.238 ± 0.0011
28 | CN(CCOc1ccc(NS(C)(=O)=O)cc1)CCc1ccc(NS(C)(=O)=O)cc1 [Dofetilide] | 0.241 ± 0.032
29 | O=C1c2ccccc2C(=O)C1c1ccccc1 [Phenindione] | 0.227 ± 0.017
30 | CN(C)C/C=C(/c1ccc(Br)cc1)c1cccnc1 [Zimelidine dihydrochloride monohydrate] | 0.261 ± 0.12
31 | CCCNC(C)(C)COC(=O)c1ccccc1 [Meprylcaine hydrochloride] | 0.221 ± 0.0093
32 | CN(C)CCCN1c2ccccc2CCc2ccccc21 [Imipramine hydrochloride] | 0.243 ± 0.071
33 | CCCCC(C)(O)C/C=C/[C@H]1[C@H](O)CC(=O)[C@@H]1CCCCCCC(=O)OC (mixture of isomers) [Misoprostol] | 0.311 ± 0.044
34 | NCC[C@H](O)C(=O)N[C@@H]1C[C@H](N)[C@@H](O[C@H]2O[C@H](CN)[C@@H](O)[C@H](O)[C@H]2O)[C@H](O)[C@H]1O[C@H]1O[C@H](CO)[C@@H](O)[C@H](N)[C@H]1O [Amikacin hydrate] | 0.0518 ± 0.0032
35 | C[C@H](N)[C@H](O)c1cccc(O)c1 [Metaraminol bitartrate] | 0.23 ± 0.024
36 | COc1ccc2c(c1)c(CC(=O)O)c(C)n2C(=O)c1ccc(Cl)cc1 [Indomethacin] | 0.214 ± 0.073
37 | CCCN(CCC)S(=O)(=O)c1ccc(C(=O)O)cc1 [Probenecid] | 0.223 ± 0.02
38 | CCOC(=O)C(C)(C)Oc1ccc(Cl)cc1 [Clofibrate] | 0.236 ± 0.041
39 | Cc1ncc(CO)c(CO)c1O [Pyridoxine hydrochloride] | 0.239 ± 0.04
40 | CCCOc1ccc(C(=O)OCCN(CC)CC)cc1N [Proparacaine hydrochloride] | 0.231 ± 0.021
